# Source: PubChem BioAssay
# Several values for one entry are separate records, joined by “and”; a condition that tells them apart may be missing. Equal values may be shown once. Inconclusive results are not listed. For part of these data: Results with a measured potency or affinity are listed apart. Activity calls are given as the source filed them. Unless noted, the rule behind the calls is not given here.
# Tests used:
# [1] = differential killing of epithelial or mesenchymal cells, primary screen, imaging, PC-3E GFP, TEM4-18 mCherry, co-culture (AID 1345086;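 active = compounds killing one labelled cell type while sparing the other, by normalised counts and ratio limits, not self-fluorescent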;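 for all read-outs here: cells exposed to compound for 72 h before imaging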;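 for red/green cell ratio (normalised): normalised mesenchymal count divided by normalised epithelial count so high means epithelial killing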); details: imaging cell counts, at 1 µM; for red/green cell ratio (normalised): actives lie on both sides
# [2] = test system: Aerobactin synthetase IucA (Klebsiella pneumoniae hvKP1); test: Biochemical IucA enzyme inhibition primary screen of the Spectrum library (AID 1346200); details: malachite green pyrophosphate, A620, at 8 µM, stronger effect = lower value;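 note: 100% = wells without compound and 0% = wells lacking enzyme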
# [3] = molecular target: Mitogen-activated protein kinase 7 (Homo sapiens) (UniProt Q13164); test: ERK5 transactivation activators in reporter cells, primary screen, cell-based, HTS (AID 1508626;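 active = luciferase signal above three times the same-plate solvent-only control wells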;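 note: luciferase driven by Gal4-ERK5 fusion binding five Gal4 sites before minimal TATA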); details: HeLa Gal4-ERK5 transactivation, 18 h, at 5 µM, stronger effect = higher value
# Chain of Mitogen-activated protein kinase 7 (Homo sapiens) (Q13164 whole entry, looked up, the tested form may be a part): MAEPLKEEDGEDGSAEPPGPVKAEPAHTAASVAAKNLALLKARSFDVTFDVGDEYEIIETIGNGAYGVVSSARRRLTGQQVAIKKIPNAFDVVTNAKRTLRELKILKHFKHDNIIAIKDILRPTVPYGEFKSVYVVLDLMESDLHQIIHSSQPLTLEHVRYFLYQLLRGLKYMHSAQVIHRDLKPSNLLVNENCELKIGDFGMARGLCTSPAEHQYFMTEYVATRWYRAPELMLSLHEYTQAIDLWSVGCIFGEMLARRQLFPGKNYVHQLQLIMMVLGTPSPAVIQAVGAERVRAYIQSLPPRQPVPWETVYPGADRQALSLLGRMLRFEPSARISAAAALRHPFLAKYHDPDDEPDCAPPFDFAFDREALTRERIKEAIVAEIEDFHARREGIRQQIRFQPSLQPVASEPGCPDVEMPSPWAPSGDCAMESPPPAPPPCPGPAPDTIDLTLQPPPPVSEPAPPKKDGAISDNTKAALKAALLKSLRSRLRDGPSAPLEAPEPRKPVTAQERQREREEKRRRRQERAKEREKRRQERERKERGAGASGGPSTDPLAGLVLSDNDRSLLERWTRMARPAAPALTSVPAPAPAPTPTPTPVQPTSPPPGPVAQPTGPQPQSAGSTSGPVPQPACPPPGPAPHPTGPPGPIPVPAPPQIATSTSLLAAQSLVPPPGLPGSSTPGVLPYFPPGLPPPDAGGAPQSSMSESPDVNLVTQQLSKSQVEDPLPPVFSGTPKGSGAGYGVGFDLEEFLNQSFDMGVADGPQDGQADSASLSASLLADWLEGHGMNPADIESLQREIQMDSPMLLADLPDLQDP
# [4] = sensitizers of A549 cells to miR-34 induction, primary screen, imaging, A549 dox-inducible miR-34, nuclei and caspase counts (AID 1347080;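 active = compounds whose cell count with miR-34 switched on is under 0.7 times the count with it off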); details: A549 miR-34 inducible, Hoechst nuclei count, 48 h
# [5] = molecular target: NAD(+) hydrolase SARM1 (Homo sapiens) (UniProt Q6SZW1); test: SARM1 TIR NADase inhibitors, cell lysate, NAD-Glo luminescence (AID 1508614;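 active = compound whose remaining NAD level is above about 45 nM, limit read from the data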;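 note: higher remaining NAD means stronger inhibition of SARM1 NADase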); details: SAM-TIR HEK293T lysate NADase, at 1 µM, stronger effect = higher value
# Chain of NAD(+) hydrolase SARM1 (Homo sapiens) (Q6SZW1 whole entry, looked up): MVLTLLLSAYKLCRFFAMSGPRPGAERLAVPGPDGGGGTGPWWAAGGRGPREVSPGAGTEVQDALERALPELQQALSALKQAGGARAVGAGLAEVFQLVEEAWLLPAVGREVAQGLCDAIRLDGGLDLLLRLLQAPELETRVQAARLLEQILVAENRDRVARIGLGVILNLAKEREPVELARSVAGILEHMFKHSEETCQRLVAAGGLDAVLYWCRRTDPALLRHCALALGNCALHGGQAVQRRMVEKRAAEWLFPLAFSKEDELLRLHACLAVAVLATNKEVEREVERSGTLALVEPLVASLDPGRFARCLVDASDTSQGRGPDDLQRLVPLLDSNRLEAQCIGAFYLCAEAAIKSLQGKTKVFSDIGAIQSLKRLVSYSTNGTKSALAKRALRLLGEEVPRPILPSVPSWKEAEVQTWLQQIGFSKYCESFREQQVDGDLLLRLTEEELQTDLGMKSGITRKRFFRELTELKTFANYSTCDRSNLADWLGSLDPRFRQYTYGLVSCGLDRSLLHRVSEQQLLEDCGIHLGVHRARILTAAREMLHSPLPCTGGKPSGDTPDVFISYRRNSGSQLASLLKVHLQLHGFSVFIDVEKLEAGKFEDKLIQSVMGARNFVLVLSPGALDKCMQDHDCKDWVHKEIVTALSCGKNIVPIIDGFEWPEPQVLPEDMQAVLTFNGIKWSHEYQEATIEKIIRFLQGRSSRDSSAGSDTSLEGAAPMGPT
# [6] = hESC survival regulators, cell-based (AID 493140); details: human embryonic stem cell survival screen; stronger effect = higher value;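 note: cells exposed to compounds for four days before counting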
# [7] = liver-stage malaria parasite growth inhibition, primary screen, cell-based, HepG2, luciferase luminescence, HepG2 viability (AID 624349; in the data active = parasite load remaining mostly below about 12%, no sharp cut-off; inactive = mostly above about 10%;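 note: 100% = mean of DMSO negative control wells on the same plate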); details: P. berghei liver stage in HepG2, luciferase luminescence, concentration not given here; parasite load remaining: stronger effect = lower value; viability: measured here: HepG2 viability without parasites
# [8] = polyglutamine-triggered caspase-3 activation inhibitors, cell-based (AID 1583); details: polyglutamine-induced caspase-3 activation, cell assay; stronger effect = higher value;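 tested at 10 µM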
# [9] = suppressors of polyQ aggregation in yeast, 75Q-TubU reporter (AID 1593); details: Yeast 75Q polyglutamine aggregation reporter
# [10] = rescue of polyQ-huntingtin neuronal dysfunction in worms, whole organism, C. elegans mechanosensory neurons, N-terminal huntingtin (AID 1599); details: touch response, stronger effect = higher value
# [11] = inhibitors of mitochondrial cytochrome c release, biochemical, purified mitochondria (AID 1603); details: stronger effect = lower value;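 note: mouse liver mitochondria challenged with calcium chloride; signal normalized to the plate average as 100%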
# [12] = inhibitors of polyQ protein aggregation (AID 1604); details: polyglutamine-induced protein aggregation inhibition assay; stronger effect = higher value; tested at 2.5 µM
# [13] = enhancers of glutamate uptake in motor neurons, MN-1 cell line (AID 1612); details: MN-1 motor neuron cells, stronger effect = higher value;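 note: tested at 1 µM final; 0% = mean of DMSO vehicle wells on each plate; positive means more glutamate uptake than control and negative means less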
# [14] = suppressors of polyglutamine aggregation in yeast, 75Q-TubH (AID 1616); details: S. cerevisiae 75Q-TubH polyglutamine aggregation suppression; stronger effect = higher value
# [15] = mitochondrial permeability transition inhibitors (AID 1580); details: isolated mitochondria, permeability transition inhibition
# [16] = circadian clock period modulators, cell-based, LOPAC library, luminescence reporter (AID 2774); details: circadian reporter cells, at 7 µM, actives lie on both sides;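 note: values are relative to mean of DMSO wells on each plate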
# [17] = test system: Hepatitis C virus NS3 helicase; test: HCV NS3 helicase inhibitors, primary screen, biochemical, fluorescence polarization, LOPAC1280 library (AID 687035; in the data active = inhibition above about 37%); details: Purified HCV NS3 helicase, Cy5-dT15 ssDNA binding fluorescence polarization; stronger effect = higher value; concentration not given here
# [18] = Cy5 fluorescence quenching or enhancement artefacts, artefact control for HCV NS3 helicase inhibitor project, biochemical, LOPAC1280 (AID 687037); details: Cy5-DNA-NS3h complex fluorescence interference counterscreen
# [19] = test system: Aerobactin synthetase IucA (Klebsiella pneumoniae, hypervirulent); test: IucA enzyme inhibition, biochemical, LOPAC library, absorbance readout (AID 1346212); details: IucA enzyme assay, absorbance (OD) readout; stronger effect = lower value;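 tested at 8 µM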;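 note: 100% = no compound wells and 0% = no enzyme wells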
# [20] = phospholipid biosynthesis inhibitors in animal cells, primary screen, cell-based, LOPAC library, screen 4 (AID 1347384); details: phospholipid biosynthesis inhibition screen, at 10 µM
# [21] = viability rescue of complex I mutant cybrids, primary screen, cell-based, galactose medium, ATP luminescence (AID 1645843;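 active = z-score of at least 1.8 in each of two replicates, scored against plate mean and spread of sample wells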;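 note: positive z means more ATP and so rescue of galactose-driven cybrid death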); details: complex I mutant cybrid cells, 72 h, stronger effect = higher value
# [22] = molecular target: ATP-dependent translocase ABCB1 (Homo sapiens) (UniProt P08183); test: MDR1 (ABCB1) efflux transporter inhibition, cell-based (AID 377; in the data active = fluorescence slope change above about 50%); details: MDR1-expressing cells, fluorescent substrate accumulation slope; stronger effect = higher value; concentration not given here
# Chain of ATP-dependent translocase ABCB1 (Homo sapiens) (P08183 whole entry, looked up): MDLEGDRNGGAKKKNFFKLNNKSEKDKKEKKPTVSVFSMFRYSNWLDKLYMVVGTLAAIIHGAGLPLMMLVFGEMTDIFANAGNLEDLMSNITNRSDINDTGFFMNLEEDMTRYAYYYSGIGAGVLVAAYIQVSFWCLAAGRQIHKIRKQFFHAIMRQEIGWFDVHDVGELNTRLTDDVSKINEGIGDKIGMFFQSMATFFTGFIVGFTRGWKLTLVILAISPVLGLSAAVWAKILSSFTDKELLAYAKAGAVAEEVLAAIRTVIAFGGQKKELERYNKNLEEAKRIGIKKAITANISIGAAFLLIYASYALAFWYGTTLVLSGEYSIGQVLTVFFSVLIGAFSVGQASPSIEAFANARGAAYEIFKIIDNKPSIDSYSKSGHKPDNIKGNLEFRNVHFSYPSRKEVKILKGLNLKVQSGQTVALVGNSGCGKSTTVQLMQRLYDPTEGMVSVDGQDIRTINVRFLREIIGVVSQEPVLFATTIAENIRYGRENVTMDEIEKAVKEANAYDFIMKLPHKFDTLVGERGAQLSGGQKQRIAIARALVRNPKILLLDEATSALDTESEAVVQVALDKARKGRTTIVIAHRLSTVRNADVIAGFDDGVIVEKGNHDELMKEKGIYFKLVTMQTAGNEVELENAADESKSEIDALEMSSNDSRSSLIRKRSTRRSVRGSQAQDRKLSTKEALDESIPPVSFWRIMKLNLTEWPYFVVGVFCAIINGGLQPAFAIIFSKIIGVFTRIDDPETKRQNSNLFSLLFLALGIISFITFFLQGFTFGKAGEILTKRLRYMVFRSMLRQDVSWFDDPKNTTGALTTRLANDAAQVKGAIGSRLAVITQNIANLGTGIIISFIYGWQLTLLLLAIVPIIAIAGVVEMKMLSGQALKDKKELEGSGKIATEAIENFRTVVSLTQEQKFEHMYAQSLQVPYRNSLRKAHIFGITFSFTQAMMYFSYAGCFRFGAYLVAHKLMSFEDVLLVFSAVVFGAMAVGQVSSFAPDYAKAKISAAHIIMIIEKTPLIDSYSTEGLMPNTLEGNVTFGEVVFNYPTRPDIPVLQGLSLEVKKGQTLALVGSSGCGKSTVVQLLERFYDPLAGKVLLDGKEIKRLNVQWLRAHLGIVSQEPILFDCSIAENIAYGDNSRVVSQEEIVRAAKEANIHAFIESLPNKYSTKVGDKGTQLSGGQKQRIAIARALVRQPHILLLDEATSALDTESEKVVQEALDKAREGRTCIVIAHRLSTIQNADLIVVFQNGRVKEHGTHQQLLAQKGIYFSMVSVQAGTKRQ
# [23] = survival rescue of mitochondrial mutant cells in low glucose, primary screen, MELAS cybrids, Rieske KO mouse fibroblasts, CellTiter-Glo (AID 1508586;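 active = mean z-score across replicates of 1.96 or higher in either the MELAS or the Rieske mutant cell line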;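 note: z relative to plate mean and SD of compound and empty wells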)
# [24] = measured here: epithelial PC-3E GFP cell survival
# [25] = measured here: mesenchymal TEM4-18 mCherry cell survival
# [26] = measured here: relative caspase fold change +Dox/-Dox
# [27] = measured here: total cells with miR-34 induction, stronger effect = lower value
# [28] = measured here: total cells without miR-34 induction
compound,measurement,setting,value
CC(=O)O[C@@H]1C[C@@]2(C)[C@H](c3ccoc3)C[C@H]3O[C@]32[C@]2(C)C(=O)C(O)=C3C(C)(C)C(=O)C=C[C@]3(C)C12 (stereo partly specified),red/green cell ratio (normalised),[1],0.93 (inactive)
same,normalised cell number,[1]; [24],0.15
same,normalised cell number,[1]; [25],0.14
same,activity remaining,[2],102% (inactive)
C=CCc1ccc(OC)cc1,red/green cell ratio (normalised),[1],1.02 (inactive)
same,normalised cell number,[1]; [24],0.96
same,normalised cell number,[1]; [25],0.99
same,activity remaining,[2],107% (inactive)
same,luciferase signal,[3],52 AU (inactive)
O=C(NC(=O)c1c(F)cccc1F)Nc1ccc(Cl)cc1,red/green cell ratio (normalised),[1],1 (inactive)
same,normalised cell number,[1]; [24],0.99
same,normalised cell number,[1]; [25],0.99
same,activity remaining,[2],122% (inactive)
same,luciferase signal,[3],32 AU (inactive)
O=c1c(O)c(-c2ccc(O)c(O)c2)oc2c(O)c(O)cc(O)c12,red/green cell ratio (normalised),[1],1.09 (inactive)
same,normalised cell number,[1]; [24],0.84
same,normalised cell number,[1]; [25],0.91
same,activity remaining,[2],118% (inactive)
same,luciferase signal,[3],48 AU (inactive)
C[C@H]1OC(O[C@H]2[C@@H](O)CC(O[C@H]3[C@@H](O)C[C@H](O[C@H]4CC[C@]5(C)C6CC[C@]7(C)[C@@H](C8=CC(=O)OC8)[C@@H](O)C[C@]7(O)[C@@H]6CC[C@@H]5C4)O[C@@H]3C)O[C@@H]2C)C[C@H](O)C1O (stereo partly specified),red/green cell ratio (normalised),[1],0.34 (inactive)
same,normalised cell number,[1]; [24],0.21
same,normalised cell number,[1]; [25],0.07
same,activity remaining,[2],115% (inactive)
C=CCN=C=S,red/green cell ratio (normalised),[1],0.88 (inactive)
same,normalised cell number,[1]; [24],1.07
same,normalised cell number,[1]; [25],0.93
same,fold change,[4]; stronger effect = lower value,1.01 (inactive)
same,fold change,[4]; [26],0.842
same,cell count,[4]; [27],7390
same,cell count,[4]; [28],7280
same,remaining NAD,[5],10 nM (inactive)
CC1=CC(=O)c2c(O)cccc2C1=O,red/green cell ratio (normalised),[1],0.13 (inactive)
same,normalised cell number,[1]; [24],0.08
same,normalised cell number,[1]; [25],0.01
same,activity remaining,[2],112% (inactive)
same,luciferase signal,[3],276 AU (active)
COc1cc2c(cc1O)CC1c3c(cc(O)c(OC)c3-2)CCN1C (stereo unspecified),survival,[6],4.08 (inactive)
same,parasite load remaining,[7],73.5% (inactive)
same,viability,[7],80.3%
same,red/green cell ratio (normalised),[1],0.97 (inactive)
same,normalised cell number,[1]; [24],1.11
same,normalised cell number,[1]; [25],1.07
same,activity remaining,[2],119% (inactive)
CN1CC(CNC(=O)OCc2ccccc2)CC2c3cccc4c3c(cn4C)CC21 (stereo unspecified),inhibition,[8],-46%
same,score,[9],1.1
same,rescue above control,[10],11.5
same,cytochrome c release ratio,[11],0.97
same,inhibition of aggregation,[12],12.2%
same,glutamate uptake change,[13],5.85%
same,aggregation suppression score,[14],1.13
same,red/green cell ratio (normalised),[1],0.64 (inactive)
same,normalised cell number,[1]; [24],1.26
same,normalised cell number,[1]; [25],0.81
same,activity remaining,[2],113% (inactive)
CCCCC[C@H]1C(=O)O[C@H](C)[C@H](NC(=O)c2cccc(NC=O)c2O)C(=O)O[C@@H](C)[C@@H]1OC(=O)CC(C)C,EC50,[15],300 nM (active)
same,inhibition,[8],29.9%
same,score,[9],0.73
same,rescue above control,[10],-18
same,cytochrome c release ratio,[11],0.26
same,inhibition of aggregation,[12],7.32%
same,glutamate uptake change,[13],3.11%
same,aggregation suppression score,[14],0.0257
same,red/green cell ratio (normalised),[1],0.71 (inactive)
same,normalised cell number,[1]; [24],0.78
same,normalised cell number,[1]; [25],0.55
same,activity remaining,[2],111% (inactive)
same,luciferase signal,[3],60 AU (inactive)
CS(=N)(=O)CC[C@H](N)C(=O)O (stereo partly specified),period change,[16],-0.08 h (inactive)
same,survival,[6],9.75 (inactive)
same,parasite load remaining,[7],18.6% (inactive) and 51.3% (inactive)
same,viability,[7],102% and 77.3%
same,inhibition,[17],-3% (inactive)
same,fluorescence ratio (interference),[18],1 (inactive)
same,red/green cell ratio (normalised),[1],0.94 (inactive)
same,normalised cell number,[1]; [24],1.08
same,normalised cell number,[1]; [25],1.02
same,remaining activity,[19],115% (inactive)
same,fold change,[4]; stronger effect = lower value,1.04 (inactive) and 0.811 (inactive)
same,fold change,[4]; [26],0.701 and 1.11
same,cell count,[4]; [27],10400 and 8780
same,cell count,[4]; [28],9920 and 10800
same,outcome,[20],inactive
same,z-score,[21],0.45 (inactive)
CN(C)Cc1c[nH]c2ccccc12,fluorescence slope change,[22],124% (active)
same,survival,[6],7.33 (inactive)
same,parasite load remaining,[7],169% (inactive) and 78.1% (inactive)
same,viability,[7],115% and 79.2%
same,red/green cell ratio (normalised),[1],1.08 (inactive)
same,normalised cell number,[1]; [24],0.84
same,normalised cell number,[1]; [25],0.9
same,fold change,[4]; stronger effect = lower value,0.891 (inactive) and 0.984 (inactive)
same,fold change,[4]; [26],2.07 and 0.28
same,cell count,[4]; [27],8410 and 7970
same,cell count,[4]; [28],9440 and 8100
same,z-score,"[23]; MELAS cybrid survival, CellTiter-Glo 48 h, stronger effect = higher value",-0.265 (inactive)
same,z-score,"[23]; Rieske KO mouse fibroblast survival, CellTiter-Glo 72 h",0.0463
